# Experimental data from article PMC4336329 (PLoS ONE, 2015).
# Among all 310,000 compounds or so, about 14,000 (4.5%) showed an effect of 50% or more. Effects have a minus sign here. The list comes from a sample in which strong results are over-represented; it also holds similar structures and randomly drawn compounds.
# Biological target: human ether-à-go-go-related gene (hERG) potassium channel (human, UniProt Q12809)
# Test: primary screen, population patch clamp on CHO cells stably expressing hERG; higher = less effect of the substance
# 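Note: peak tail current of the secondary pulse compared with the same well before compound.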
# human ether-à-go-go-related gene (hERG) potassium channel, sequence (Q12809 whole entry, looked up): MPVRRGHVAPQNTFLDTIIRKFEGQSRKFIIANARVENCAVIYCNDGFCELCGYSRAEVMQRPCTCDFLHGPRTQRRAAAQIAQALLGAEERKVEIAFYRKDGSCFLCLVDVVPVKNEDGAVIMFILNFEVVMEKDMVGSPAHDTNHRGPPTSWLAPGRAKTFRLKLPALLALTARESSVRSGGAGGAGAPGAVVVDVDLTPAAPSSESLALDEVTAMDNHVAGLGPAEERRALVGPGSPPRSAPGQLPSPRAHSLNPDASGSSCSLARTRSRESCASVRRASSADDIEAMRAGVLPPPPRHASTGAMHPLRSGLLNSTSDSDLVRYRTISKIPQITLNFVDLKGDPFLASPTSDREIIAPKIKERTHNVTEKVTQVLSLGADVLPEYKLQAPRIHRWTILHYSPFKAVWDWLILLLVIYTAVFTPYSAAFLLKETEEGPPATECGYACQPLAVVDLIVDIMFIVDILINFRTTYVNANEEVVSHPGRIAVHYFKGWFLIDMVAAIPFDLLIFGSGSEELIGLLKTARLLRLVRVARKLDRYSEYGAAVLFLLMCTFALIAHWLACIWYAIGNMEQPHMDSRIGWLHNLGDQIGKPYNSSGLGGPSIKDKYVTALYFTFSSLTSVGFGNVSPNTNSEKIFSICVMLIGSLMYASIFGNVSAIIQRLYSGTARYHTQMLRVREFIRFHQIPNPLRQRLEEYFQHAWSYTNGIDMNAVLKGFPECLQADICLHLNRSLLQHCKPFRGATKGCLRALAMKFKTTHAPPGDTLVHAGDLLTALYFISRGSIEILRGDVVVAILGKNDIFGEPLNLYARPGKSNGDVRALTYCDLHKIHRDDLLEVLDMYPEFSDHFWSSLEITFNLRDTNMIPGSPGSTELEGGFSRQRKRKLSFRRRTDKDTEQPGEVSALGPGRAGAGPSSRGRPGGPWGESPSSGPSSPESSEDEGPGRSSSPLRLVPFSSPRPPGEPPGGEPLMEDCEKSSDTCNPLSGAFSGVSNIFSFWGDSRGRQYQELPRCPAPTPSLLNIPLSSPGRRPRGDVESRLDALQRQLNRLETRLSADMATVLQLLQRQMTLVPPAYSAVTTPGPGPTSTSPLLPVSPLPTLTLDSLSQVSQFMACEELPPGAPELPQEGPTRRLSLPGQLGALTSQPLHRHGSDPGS
row,SMILES,"hERG current change (%, negative = inhibition) at 10uM"
1,Cc1ccccc1OCC(O)CN.Cl.O (centres unmarked),-1.72%
2,Cc1ccc(S(=O)(=O)N2CCN(C(=O)c3cc(=O)c4ccccc4o3)CC2)cc1,-55%
3,CCN(C(=S)Nc1cccc(C)c1)c1ccccc1,13.2%
4,O=C(CCc1nc(-c2ccccc2Cl)no1)NCCc1ccccc1,7.08%
5,C=CCn1c(=O)c2ccccc2n2c(SCC(N)=O)nnc12,2.96%
6,CCCNC(=O)C1(CC2CC(c3ccccc3)=NO2)CCN(C(=O)OC(C)(C)C)CC1 (centres unmarked),-48.6%
7,CCOC(=O)N/N=C(/C)c1ccc([N+](=O)[O-])o1,-25.4%
8,O=C(CN1CCN(S(=O)(=O)c2ccc(Cl)cc2)CC1)Nc1ccc2c(c1)OCCO2,-5.94%
9,Cc1ccccc1OC1CCN(C(=O)C2CCC(=O)N(C3CCCC3)C2)CC1 (centres unmarked),3.16%
10,Cc1cccc(C2(c3cccc(C)c3)CC2C(=O)NCC2CCCO2)c1 (centres unmarked),-6.94%
11,COCCCn1c(=NC(C)=O)c(C#N)cc2c(=O)n3cccc(C)c3nc21,-49.7%
12,COc1ccc(-n2nc(C(=O)NCC(=O)NCCN(C)C)c3ccccc3c2=O)cc1,10.7%
13,CC[n+]1c(/C=C/Nc2ccccc2)sc2ccccc21.[I-],-72.2%
14,CCOC(=O)N1CCN(C(=O)c2ccc3nc(-c4ccccc4)c(-c4ccccc4)nc3c2)CC1,-54.6%
15,c1ccc(-c2nc(C3CCCCC3)c3ccccc3n2)cc1,10.7%
16,COc1ccc(C(CNC(=O)C2CC2)N(C)C)cc1 (centres unmarked),1.52%
17,CCN(CC)CCn1c2c(c(SCC(=O)Nc3cc(C)ccc3C)nc1=O)CCC2,-61%
18,CC1=CC(C)(C)Nc2ccc(OC(=O)c3ccco3)cc21,-0.0756%
19,CC(=O)NC(Cc1cccc(F)c1)C(=O)NC1CCN(c2nnnn2-c2ccccc2)CC1 (centres unmarked),-5.71%
20,O=C(CO/N=C/c1ccc(OC(F)F)cc1)NC1CCCCC1,-8.59%
21,Cc1cccc(OCC(=O)N2CCN(C(=O)c3ccco3)CC2)c1,-6.95%
22,COc1ccc(C2CC(c3ccccc3)Nc3nc(NC(=O)c4cccs4)nn32)cc1 (centres unmarked),-52%

row,SMILES,"hERG current change (%, negative = inhibition) at 10uM"
1,CCCn1nc(Oc2nc(NCC)nc(NC(C)C)n2)ccc1=O,1.01%
2,Cc1n[nH]c(C)c1N1C(=O)c2cccc3c(N4CCCCCC4)ccc(c23)C1=O,-21.5%
3,CC1(C)CC(=O)C=C(Nc2cccc(F)c2)C1,17%
4,CCC(=O)c1ccc2c(c1)OCCO2,3.36%
5,COc1ccccc1NC(=O)CCCCCN1C(=O)c2cccc([N+](=O)[O-])c2C1=O,-39.2%
6,Fc1cnc(N2CCOCC2)nc1N1CCc2ccccc21,-19.5%
7,COc1cc(C(=O)N2CCN(C(=O)C(Cc3cc(C)ccc3C)NC(C)=O)CC2)cc(OC)c1OC (centres unmarked),-14.4%
8,O=C(COC(=O)c1ccc(Br)o1)Nc1ncc([N+](=O)[O-])s1,10.6%
9,COC(=O)C(NNc1ccc(F)cc1)(NC(=O)c1ccccc1)C(F)(F)F (centres unmarked),-3.67%
10,O=C1c2ccccc2C(=O)N1CCSc1nc2ccccc2c(=O)n1CCCN1CCOCC1,-15.1%
11,Cc1cc(C)cc(NC(=O)CSc2nnc(-c3ccncc3)o2)c1,-22.8%
12,CN(CC(=O)OCC(N)=O)S(=O)(=O)c1ccc(Cl)cc1,33.6%
13,COc1ccc(-c2nn(CCC(=O)O)cc2/C=C/C(=O)O)cc1[N+](=O)[O-],5.53%
14,CS(=O)(=O)N(CC(=O)N1CCN(Cc2ccccc2)CC1)c1cccc(Cl)c1,-63.8%
15,O=C(COc1ccc(Br)cc1Cl)NC1CCCCC1,9.84%
16,CCOC(=O)c1sc(NC(=O)c2ccc3ncsc3c2)nc1C,10.8%
17,O=C(NC1CCS(=O)(=O)C1)/C(=C/c1ccc(Cl)cc1)NC(=O)c1ccccc1 (centres unmarked),-55%
18,Cc1ccc(CNC(=O)C2CCC(=O)N(CCc3ccccn3)C2)s1 (centres unmarked),2.53%
19,COc1cccc(CN2CCNC(=O)C2CC(=O)N(C)CCC2CCOCC2)c1 (centres unmarked),8.75%
20,O=C(NC1CCCCC1)Oc1ccccc1,17.2%
21,CC(CN(C)Cc1nc(Cc2cccc(C(F)(F)F)c2)no1)CN1CCCC1 (centres unmarked),-63.2%
22,O=C(c1ccc(Cl)c(S(=O)(=O)N2CCCC2)c1)N1CCN(c2ccccc2)CC1,-8.69%
